In PubChem BioAssay (NCATS) one finds Potency and activity change, negative = inhibition data, which are given here for seven compounds.

Records with an inconclusive call do not appear. The source holds several records for some structures; these can differ, active in one and inactive in another. Active and inactive are the calls of the source. The call rests on the fitted dose curve.

The nature of experiment [1]: Primary qHTS for Huh7 cytotoxicity: counterscreen for inhibitors of MERS-S pseudotyped particle cell entry (AID 1479147). The settings on record: outcome: dose series up to 57.1 µM unless noted. (In qHTS, concentration-response curves come from the screen itself.)
The nature of experiment [2]: Primary qHTS for inhibitors of MERS-S pseudo-typed particle cell entry (AID 1479149). Further: nearly all actives have a fitted effect of over 60% in size. On activity change, negative = inhibition: on the % scale 0 is the no-effect control and ±100 the full control effect. The note with it: outcome: dose series up to 57.1 µM unless noted.
Experiment [3] is described as follows: Primary qHTS for Vero E6 cytotoxicity: counterscreen for inhibitors of SARS-S pseudo-typed particle cell entry (AID 1479150). The note with it: outcome: dose series up to 57.1 µM unless noted.
Experiment [4] can be described thus: Cytotoxicity counterscreen for inhibitors of SARS-CoV-2 cell entry (AID 1645845). Further: nearly all actives have a fitted effect of over 50% in size. The settings on record: outcome: dose series up to 57.1 µM unless noted. A digest of the protocol: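 48 h compound treatment (after 1 h preincubation), HEK293-ACE2 cells, 37 C/5% CO2; ATP luminescence endpoint; normalized to cell wells and media blanks.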
Experiment [5] in a line: Primary qHTS to identify inhibitors of SARS-CoV-2 cell entry (AID 1645846). Further: nearly all actives have a fitted effect of over 45% in size. Further: potency means the concentration at half of the fitted maximal effect. The settings on record: SARS-CoV-2 pseudovirus cell entry assay, luminescence; activity change, negative = inhibition: at 57.1 µM (top of the series) unless noted. A digest of the protocol: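 HEK293-ACE2 (Expi293F, stable hACE2), 1500 cells/well, o/n 37C; cpd 23 nL pin, 1 h; MLV-PP w/ SARS-CoV-2-S (Wuhan-Hu-1, Δ19 C-term); 48 h 37C; Bright-Glo luminescence; normalized vs S-PP and bald PP.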

For the compound `CCCC1CC(C(=O)NC(C(C)Cl)C2OC(SC)C(OP(=O)(O)O)C(O)C2O)N(C)C1` (stereo unspecified), the Potency result in experiment [1], in experiment [2], in experiment [3] and in experiment [4] was “inactive” throughout. The activity change, negative = inhibition in experiment [5] was -28.7% [at 27.1 µM].
In the case of `COc1ccc(-c2noc(CC(=O)O)c2-c2ccc(OC)cc2)cc1`, the Potency result in experiment [1], in experiment [2], in experiment [3] and in experiment [4] was “inactive” in each case. In addition, in experiment [5], the activity change, negative = inhibition is -24.5%.
For `Cc1ccc(Sc2ccccc2N2CCNCC2)c(C)c1`, the Potency result in experiment [1], in experiment [2], in experiment [3] and in experiment [4] was “inactive” each time. In addition, the Potency in experiment [5] was 22.4 µM (active). Further, the activity change, negative = inhibition in experiment [5] is -7.77%.
As to `NS(=O)(=O)c1cc2c(cc1Cl)NC(Cc1ccccc1)NS2(=O)=O` (stereo unspecified), the Potency result in experiment [1], in experiment [2], in experiment [3] and in experiment [4] was “inactive” throughout. Also, in experiment [5], the activity change, negative = inhibition was -16.2%.
As to `C/C(=C(/CCO)SSCC1CCCO1)N(C=O)Cc1cnc(C)nc1N` (stereo unspecified), the Potency entry in experiment [1], in experiment [2], in experiment [3] and in experiment [4] was “inactive” each time. Further, the activity change, negative = inhibition in experiment [5] is -21.7%.
In the case of `O=C1N=C(N2CCOCC2)CN1c1ccc(Cl)cc1`, the Potency result in experiment [1], in experiment [2], in experiment [3] and in experiment [4] was “inactive” each time. Besides, the activity change, negative = inhibition in experiment [5] was -29.2%.
As to `CC(C)CC(NC(=O)CNC(=O)C(Cc1ccc(O)cc1)NC(=O)C(CO)NC(=O)C(Cc1c[nH]c2ccccc12)NC(=O)C(Cc1cnc[nH]1)NC(=O)C1CCC(=O)N1)C(=O)NC(CCCN=C(N)N)C(=O)N1CCCC1C(=O)NCC(N)=O` (stereo unspecified), the Potency result in experiment [1], in experiment [2], in experiment [3] and in experiment [4] was “inactive” throughout. The activity change, negative = inhibition in experiment [5] was -25.2%.
